Test results taken from the supplement of paper PMC10338343.
± gives the standard deviation.

System: MILI (PIWIL2) piRISC loaded with L1MC piRNA (26 nt)
Assay: pre-steady-state target cleavage rate (min^-1); guide: L1MC piRNA 5'p-UAACUAAAUACUAUGCAAGCUGUAGG; MIWI and MILI are mouse PIWI proteins and EfPiwi is from a freshwater sponge; tags in brackets are library labels; higher = faster piRNA-guided slicing of the target
Summary of the method: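 Cleave-'n-Seq used a transcribed, DNA-blocked target RNA library at 0.1 nM and active affinity-purified piRISC with one synthetic guide at 1 nM, with or without 500 nM GTSF1 partner protein, in HEPES–potassium acetate buffer at 33 °C for 0–8 or 0–960 min. Uncleaved targets were sequenced and normalised to depth and to weakly complementary targets, and three trials were pooled with k3 capped at 0.0001 min^-1. The pre-steady-state cleavage rate was estimated by a burst-and-steady-state fit.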

[1] = auxiliary factor: 500 nM mouse GTSF1
[2] = auxiliary factor: none (no GTSF1)

Sequence | pre-steady-state target cleavage rate [1] | pre-steady-state target cleavage rate [2]
UCCUGGAUGUGCUUGCUUAGUUUUUAGUUA | 0.011 ± 0.0063 | 0.00656 ± 0.0028
UCCUGGAACAGCUAGCAUAGUAUAUAGUUA | 0.229 ± 0.026 | 0.00524 ± 0.0027
UCCUGGAUGUCGAUGCGUAGUAUUUAGUUA | 0.0121 ± 0.0036 | 0.00501 ± 0.0024
UCCUGGAAGAGCUUGCAUAGUAUUUAGAUA | 0.182 ± 0.034 | 0.00463 ± 0.0025
UCCUGGAUGUGGUUGCAAAGUAUUUAGUUA | 0.0262 ± 0.0077 | 0.00983 ± 0.0026
UCCUGGAUGUCGUUGCAUAGUAAUUAGUUA | 0.116 ± 0.022 | 0.00563 ± 0.002
UCCUGGAUGUCGAUGCAUAGUAUUUUAGUUA | 0.0747 ± 0.0088 | 0.00647 ± 0.0026
UCCUGGAUGUGCUUGCAGAGUAUUUAGUUA | 0.0463 ± 0.009 | 0.00711 ± 0.0023
UCCUGGAACAGGAUGCAUAGUAUUUAGUUA | 0.285 ± 0.016 | 0.0116 ± 0.0027
UCCUGGUUCAGCUUGCAUAGUAUAUAGUUA | 0.198 ± 0.034 | 0.0112 ± 0.0032
UCCUGGAUCAGCUUGGAUAGUAUUAAGUUA | 0.162 ± 0.027 | 0.00386 ± 0.0022
UCCUGGAUGUCGUAGCAUAGUAUUAAGUUA | 0.0506 ± 0.013 | 0.00246 ± 0.0024
UCCUGGAUGUGCAUGCAUAGUAUUAAGUUA | 0.122 ± 0.017 | 0.00463 ± 0.0027
UCCUCUUACAGCUUGCAUAGUAUUUAGUUA | 0.35 ± 0.015 | 0.00963 ± 0.0032
UCCUGGAUGUCGAACGAGAGUAUUUAGUUA | < 0.0001 | < 0.0001
UCCUGGAUGUGCUUGCAUAGAUUUUAGUUA | 0.00729 ± 0.0044 | 0.00375 ± 0.0024
UCCUGGAACAGCUUGCUUAGUAUUUACUUA | 0.187 ± 0.032 | 0.00316 ± 0.0028
UCCUGGAUGUCCUUGCAUAGAUAUUUAGUUA | 0.00754 ± 0.004 | 0.00426 ± 0.0023
UCCUGGUACACCUUGCAUUGUAUUUAGUUA | 0.15 ± 0.041 | 0.00903 ± 0.0041
UCCUGGAUGUGGAUGCAUAGUAUUUAGUAA | 0.0714 ± 0.012 | 0.00471 ± 0.003
UCCUGGUUCAGCUUGCAUAGAAUUUAGUUA | 0.0374 ± 0.011 | 0.003 ± 0.0029
UCCUGGAUCACCUUGCAUUGUAUUUAGUUA | 0.094 ± 0.015 | 0.00486 ± 0.0032
UCCUGGUUGAGCUUGCAUAGUAUUUAGUAA | 0.196 ± 0.022 | 0.00595 ± 0.0027
UCCUGGAUGAGCUUGCAAAGUAUUUUGUUA | 0.0703 ± 0.019 | 0.00392 ± 0.0026
UCCUCCAACAGCUUGCAUAGUAUUUAGUAA | 0.232 ± 0.02 | 0.00476 ± 0.0022
UCCUGGAUGUCCUUGCAUAGUAGUUUAGUUA | 0.0394 ± 0.014 | 0.00805 ± 0.0029
UCCUGGAUGUCCUUGCAUAGUGAUUUAGUUA | 0.0104 ± 0.0052 | 0.00503 ± 0.0028

Sequence | pre-steady-state target cleavage rate [1] | pre-steady-state target cleavage rate [2]
UCCUGGAUCAGCUAGCAUAGUAUUUAGUUA | 0.236 ± 0.012 | 0.00845 ± 0.0024
UCCUGGAUGUCCUUGCGUAGUAUUUAGUUA | 0.0231 ± 0.0068 | 0.0122 ± 0.0025
UCCUGGAUGUCGUUGGCAUAGUAUUUAGUUA | 0.0621 ± 0.015 | 0.0049 ± 0.003
UCCUGGAUGUGCAUGCAUAGUAUUUUGUUA | 0.0798 ± 0.018 | 0.00327 ± 0.0032
UCCUGGAUGUCGUUGCAUAGUGUUUAGUUA | 0.0461 ± 0.01 | 0.00452 ± 0.0029
UCCUGGAUGUCGAAGCAUAGUAUUUAGUUU [g2:g16:cont:t1U] | 0.0307 ± 0.0082 | 0.00447 ± 0.0018
UCCUGGAUGAGCUUGCAUAGUAUAUAGUUA | 0.24 ± 0.031 | 0.00759 ± 0.0023
UCCUGGAUGUCCUUGCUUAGUUUUUAGUUA | 0.0152 ± 0.0067 | 0.00494 ± 0.0023
UCCUGGAUGUCCUUGCAUGGUAUUUAGUUA | 0.0346 ± 0.011 | 0.00814 ± 0.0026
UCCUGGAUGUGCUUGCAUUGUUUUUAGUUA | 0.00733 ± 0.005 | 0.00335 ± 0.0032
UCCUGGAUGUGCUUGCAUUGUAUAUAGUUA | 0.0696 ± 0.012 | 0.00543 ± 0.0026
UCCUGGUACAGCUUGCAUAGUAUUUAGUUU [g2:g24:cont:t1U] | 0.249 ± 0.016 | 0.0218 ± 0.0053
UCCUGGAUGUCGUUGCAUAGUAUUAUAGUUA | 0.173 ± 0.03 | 0.00429 ± 0.0034
UCCUGGAUGAGCAUGCAUAGUAUUAAGUUA | 0.22 ± 0.024 | 0.00547 ± 0.0024
UCCUGGUACAGCAUGCAUAGUAUUUUGUUA | 0.11 ± 0.022 | 0.00364 ± 0.0034
UCCUGGAUGUCCUUGCUUUGUAUUUAGUUA | 0.00984 ± 0.0041 | 0.00458 ± 0.0025
UCCUGGAUCAGCUUGCAUAGUGAUUUAGUUA | 0.0194 ± 0.0067 | 0.00404 ± 0.0022
UCCUCCUAACAGCUUGCAUAGUAUUUAGUUA | 0.213 ± 0.018 | 0.0084 ± 0.0021
UCCUGGAUGUCGAUGGCAUAGUAUUUAGUUA | 0.0677 ± 0.014 | 0.00792 ± 0.003
UCCUGGAUGUGCUUGCAAUGUAUUUAGUUA | 0.0104 ± 0.005 | 0.0111 ± 0.0028
UCCUGGAUGAGGUUGCUUAGUAUUUAGUUA | 0.12 ± 0.01 | 0.0107 ± 0.0022
UCCUGGUACAGCUUGCAUAGGUAUUUAGUUA | 0.0078 ± 0.0065 | 0.00574 ± 0.0037
UCCUGGUACUGCUUGCAUAGUAUUUUGUUA | 0.0539 ± 0.019 | 0.00457 ± 0.0034
UCCUGGAUGUGCUUGCAAAGUAUUUAGUAA | 0.033 ± 0.0074 | 0.00287 ± 0.0025
UCCUGGAUGUCCUUGCAUAGUAUUUACGUUA | 0.11 ± 0.023 | 0.00693 ± 0.003
UCCUGGAACAGCUUGAUAGUAUUUAGUUA | 0.11 ± 0.013 | 0.00612 ± 0.0022
UCCUGGAUGAGGUUGCAUAGUAUUAAGUUA | 0.0422 ± 0.018 | 0.00493 ± 0.0031
